Laboratory results reported in PubChem BioAssay AID430 (Sanford-Burnham Center for Chemical Genomics, 2006).
In all, about 63,000 compounds went through this assay and about 1,100 (1.7%) were called active. The sample as a whole holds a higher share of actives than the screen did. Entries with a potency or affinity are not part of this list. A number with no mark means an inactive call. Rule as the data show it: active = cytotoxicity above about 50%; inactive = the rest.

Assay: HPDE-C7 pancreatic duct cell viability loss – fluorescence, HTS (AID 430);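 also: cells exposed to compound for 48 hours before viability readout; 0% = vehicle and 100% = reference cytotoxic drug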
Settings: HPDE-C7 pancreatic duct cells viability, at 10 µM, hits give high values

Row | Compound | cytotoxicity
1 | CN(c1ccc(C(=O)NCc2ccco2)cc1)S(C)(=O)=O | 0.7%
2 | O=C(O)c1oc2ccc(Br)cc2c1-n1cccc1 | 57.8% (active)
3 | Cn1c(NCc2ccccc2)nc2c1c(=O)n(Cc1ccccc1)c(=O)n2C | 5.6%
4 | O=C(c1cc(-c2cccs2)on1)N1CCc2ccccc2C1 | 2.3%
5 | N#CC1=C(N)Oc2nc(-c3ccccc3)[nH]c2C1c1cccnc1 (stereo not drawn) | 3.4%
6 | CCn1c(SCc2nc3ccccc3[nH]2)nnc1-c1ccccc1OC | -14.9%
7 | CCN(CC)CCN1C(=O)C(=O)/C(=C(/O)c2cnn(-c3ccccc3)c2C)C1c1cccnc1 (stereo not drawn) | 0.2%
8 | CCOC(=O)c1cccc(NC(=O)CSc2nnc(-c3cccnc3)n2CC)c1 | -5.8%
9 | CCOC(=O)N1CCN(C(=O)C2CCCN(S(C)(=O)=O)C2)CC1 (stereo not drawn) | 2.7%
10 | CC(C)C(=O)NC(c1ccco1)c1ccc2cccnc2c1O (stereo not drawn) | -17.7%
11 | COc1ccccc1C(=O)Nc1nnc(-c2ccc(Cl)cc2)o1 | -10.4%
12 | Cc1cccc(N2CCN(C(=O)c3cc4c(=O)n(C)c5ccccc5c4n3C)CC2)c1C | 61.6% (active)
13 | Cc1ccc(C2CC(=O)NC(SCC(=O)OCc3ccccc3)=C2C#N)o1 (stereo not drawn) | 59.6% (active)
14 | COc1cc(C2CC(=O)c3c([nH]c(C(=O)OCCOC(C)C)c3C)C2)cc(OC)c1OC (stereo not drawn) | 2.4%
15 | CCCCn1c(NC(=O)c2ccccc2)c(C#N)c2nc3ccccc3nc21 | 101% (active)
16 | CCOC(=O)C1=C(N)N(c2ccccc2Oc2ccccc2)C(=O)C1 | 3.7%
17 | Cn1c(CSc2ccccc2)c(C#N)c2ccccc21 | -6.2%
18 | O=C(c1ccco1)N1CCN(c2ncnc3c2cnn3-c2ccccc2)CC1 | -6.3%
19 | COc1cccc(OCc2nnc(SCC(=O)OC3CCCCC3)n2C)c1 | -7.5%
20 | CC1(C)CC(=O)C(C=NC2CCCCC2)=C(O)C1 | -6.9%
21 | COc1cc(-c2nc3cnccn3c2Nc2ccccc2)ccc1O | 22.1%
22 | OC1CCCN(Cc2ccc3c(c2)Cc2ccccc2-3)C1 (stereo not drawn) | -0.6%
23 | C=CCN1C(=O)C2(c3ccccc31)C1CCCC=C1C(C#N)=C(N)C2(C#N)C#N (stereo not drawn) | -22.1%
24 | O=C1c2ccccc2C(=O)N1CCSc1nncs1 | -8.3%
25 | CCC(c1nnnn1C1CCCCC1)N(Cc1ccco1)Cc1cc2ccc(OC)cc2[nH]c1=O (stereo not drawn) | 56.8% (active)
26 | Cc1ccc2[nH]c3c(c2c1)CN(C(=O)CN1CCN(c2ccccc2F)CC1)CC3 | 14.7%
27 | COC(=O)c1cc(Cc2ccc(N)c(C(=O)OC)c2)ccc1N | 1.9%
28 | CCC(=O)N1CCN(c2ccc(NC(=O)c3ccc4c(c3)OCO4)cc2)CC1 | -5.7%
